{"source": "PubChem BioAssay (NCI)", "note": "The panel holds about 79,000 compounds, 15% with a hit somewhere; the sample as a whole holds those more often. A number with no mark means an inactive call. The source made the active and inactive calls. Cut-off read from the data, not from the text of the source: active = growth inhibition above about 70%; inactive = the rest.", "data": [{"test": "NCI Yeast Anticancer Drug Screen. Data for the rad50 strain (AID 155);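 note: 0% = growth of vehicle-only cultures of the same strain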", "settings": "S. cerevisiae rad50 strain growth inhibition; at 50.0 µM; hits give high values", "how_it_was_run": "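Relative growth inhibition (compound vs vehicle) was measured in yeast with a defined repair-gene alteration.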", "units": {"growth inhibition": "%"}, "values": [{"compound": "COC(=O)/C(=N\\N)C(C(=O)C(=O)Nc1nc(=S)[nH][nH]1)c1nc2ccc([N+](=O)[O-])cc2[nH]c1=O", "note": "(stereo not drawn)", "growth inhibition": 2.3}, {"compound": "CCC(C)C(NCc1ccccc1)C(=O)O", "note": "(stereo not drawn)", "growth inhibition": -8.75}, {"compound": "CCCCON1C[C@H](OC(C)=O)C(OC(C)=O)[C@H](OC(C)=O)C1", "note": "(stereo partly drawn)", "growth inhibition": -44.8}, {"compound": "CCNc1nc(C)nc2c1cnn2-c1ccc(C)cc1", "growth inhibition": 6.25}, {"compound": "CC1OC(O[C@@H]2OC=C(C=O)[C@@]3(O)CC[C@H](C)[C@@H]23)C(O)C(O)C1O", "note": "(stereo partly drawn)", "growth inhibition": 16.2}, {"compound": "Nc1nc(=O)n(C2CCC(CO)O2)cc1F", "note": "(stereo not drawn)", "growth inhibition": 34.7}, {"compound": "O=C(O)COc1cccc2ccccc12", "growth inhibition": 5.25}, {"compound": "CCOC1CCC=CO1", "note": "(stereo not drawn)", "growth inhibition": -9.65}, {"compound": "O=C(Nc1ccccc1Br)c1ccc(F)cc1", "growth inhibition": -0.9}]}, {"test": "NCI Yeast Anticancer Drug Screen. Data for the mec2-1 strain (AID 157)", "settings": "S. cerevisiae mec2-1 strain, at 50.0 µM, hits give high values", "how_it_was_run": "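Strain: mec2-1 (DNA repair/cell cycle alteration). Compound exposure, then growth measured; inhibition expressed relative to vehicle.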", "values": [{"compound": "Nc1cc(S(=O)(=O)O)cc2ccc(S(=O)(=O)O)cc12", "growth inhibition": "6.75%"}, {"compound": "Cc1cc(=O)oc2c(C)c(O)ccc12", "growth inhibition": "-16.5%"}, {"compound": "O=C(OC(=O)c1cccnc1)c1cccnc1", "growth inhibition": "-9.5%"}, {"compound": "O=[N+]([O-])c1ccc(N=Nc2ccc(O)c3c(O)cc(S(=O)(=O)O)cc23)cc1S(=O)(=O)O", "growth inhibition": "9%"}, {"compound": "Cc1cccc2c(=O)[nH]c(=O)[nH]c12", "growth inhibition": "-12.2%"}, {"compound": "CC(C)N(C(=O)C12C3C4C5C3C1(C(=O)N(C(C)C)C(C)C)C5C42)C(C)C", "note": "(stereo not drawn)", "growth inhibition": "17.4%"}, {"compound": "Nc1ccc(/C(=N\\O)c2ccccc2)cc1", "growth inhibition": "13.9%"}, {"compound": "Cc1ccc(C(C)C)cc1NC(=O)/C=C/c1ccccc1", "growth inhibition": "36%"}, {"compound": "COc1ccc(OC)c(-c2cc(C(=O)O)c3cc4ccccc4cc3n2)c1", "growth inhibition": "6.05%"}, {"compound": "CCC12CC3(C(=O)OC)OC1C(O)CN1CCc4c(n3c3cc(OC)ccc43)C12", "note": "(stereo not drawn)", "growth inhibition": "-42.1%"}, {"compound": "Cc1cc(=O)oc2nc(-c3ccccc3)[nH]c(=O)c12", "growth inhibition": "-10.2%"}, {"compound": "CCOC(=O)Nc1ccc(S(=O)(=O)c2ccc(Nc3ccnc4cc(Cl)ccc34)cc2)cc1", "growth inhibition": "10.2%"}, {"compound": "O=S(=O)(/C=C/c1ccc(Cl)cc1Cl)Cc1ccccc1CS(=O)(=O)/C=C/c1ccc(Cl)cc1Cl", "growth inhibition": "5.3%"}, {"compound": "Nc1nc(N)c(Nc2ccc(Cl)cc2)c(Cl)n1", "growth inhibition": "29.2%"}, {"compound": "CCCCN(CCCC)C(=O)C(O)C(=O)N(CCCC)CCCC", "growth inhibition": "-13.8%"}, {"compound": "CC(=O)Oc1nnc(OC(C)=O)c2cc(N)ccc12", "growth inhibition": "-18.3%"}, {"compound": "Nc1cc2c(cn1)[nH]c1ccccc12", "growth inhibition": "-14.8%"}, {"compound": "CCOC(=O)C1(C(=O)OCC)CCCCC1=O", "growth inhibition": "-15.2%"}, {"compound": "COc1ccc(/C=N\\N2CN(C(CC(N)=O)C(=O)O)C(O)(CCl)N=C2N)cc1OC", "note": "(stereo not drawn)", "growth inhibition": "-6.9%"}, {"compound": "Cc1ccc([Si](C)(C)c2ccccc2)cc1", "growth inhibition": "13.6%"}, {"compound": "COC1CC(OC2C(C)OC(OC3C(C)OC(OC4C(C)OC(O[C@H]5CC[C@@]6(C)C(=CC[C@]7(O)[C@@H]6C[C@@H](OC(=O)/C=C/c6ccccc6)[C@@]6(C)[C@]7(O)CC[C@@]6(O)C(C)=O)C5)CC4OC)CC3OC)CC2OC)OC(C)C1O", "note": "(stereo partly drawn)", "growth inhibition": "19.2%"}, {"compound": "N#CC(C#N)=CNc1cccc(Cl)c1", "growth inhibition": "9.8%"}, {"compound": "C#CCN(CC#C)C(=O)C(=O)c1c[nH]c2ccc(OC)cc12", "growth inhibition": "0.9%"}, {"compound": "CCCCCCCCCCCCCCCC(=O)OCC(=O)O", "growth inhibition": "-16.4%"}, {"compound": "Cc1cccc2c1-c1c(C)cccc1C(Cl)S(=O)(=O)C2", "note": "(stereo not drawn)", "growth inhibition": "-4.6%"}, {"compound": "N#CC(C#N)=C(O)/C(=C/c1ccc(Cl)cc1Cl)NC(=O)c1ccccc1", "growth inhibition": "1.15%"}, {"compound": "N#CC(CN1CCCCC1)c1ccccc1", "note": "(stereo not drawn)", "growth inhibition": "1.55%"}, {"compound": "O=C1CN(c2ccc(Cl)cc2)C(=O)CN1/N=C/c1ccc(O)c(O)c1", "growth inhibition": "-10.8%"}, {"compound": "CN1[C@@H]2C[C@@H](OC(=O)[C@H](CO)c3ccccc3)C[C@H]1[C@@H]1O[C@@H]12", "growth inhibition": "2.4%"}, {"compound": "CC(=O)c1ccc(C(=O)O)cc1", "growth inhibition": "-11.6%"}, {"compound": "CC(C)Oc1c(O)c2c3c(oc(=O)n3C=CC2c2ccccc2)c1OC(C)C", "note": "(stereo not drawn)", "growth inhibition": "86.9% (active)"}, {"compound": "COC(=O)/C(=N\\N)C(C(=O)C(=O)Nc1nc(=S)[nH][nH]1)c1nc2ccc([N+](=O)[O-])cc2[nH]c1=O", "note": "(stereo not drawn)", "growth inhibition": "-7.65%"}, {"compound": "CCC(C)C(NCc1ccccc1)C(=O)O", "note": "(stereo not drawn)", "growth inhibition": "7.5%"}, {"compound": "CCCCON1C[C@H](OC(C)=O)C(OC(C)=O)[C@H](OC(C)=O)C1", "note": "(stereo partly drawn)", "growth inhibition": "-15.9%"}]}]}
